TDP1 cell noCPT: qHTS for Inhibitors of human tyrosyl-DNA phosphodiesterase 1 (TDP1): qHTS in cells in absence of CPT; DT40 Tdp1-/- hTDP1 cells, no CPT, ATP luminescence, 48 h; Potency, µM (titrated, usually from 46.2 µM), for inactives: at the highest dose activity change, negative = growth inhibition, actives largely listed as inhibitors; 420,000 compounds, 15% hits; AID 686978, 2013; further: potency means the concentration at half of the fitted maximal effect; nearly all actives have a fitted effect of over 55% in size
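Stably hTDP1-transfected Tdp1-null chicken DT40 cells were treated with library compounds minus camptothecin and grown for at least 48 hr at 37 °C, after which cellular ATP was quantified by luminescence.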
HT1080 IDH1KD tx: qHTS for induction of synthetic lethality in tumor cells producing 2HG: qHTS for the HT-1080-IDH1KD cell line | HT-1080 IDH1 knockdown viability, ATP luminescence, 48 h | Potency, µM (titrated, usually from 46.1 µM), inactives show top-dose activity, negative = toxicity, usual class: cytotoxic | 360,000 compounds, 2% hits | AID 686971, 2013;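 further: potency means the concentration at half of the fitted maximal effect; 0% = DMSO wells and -100% = cell-free medium wells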
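Using the IDH1-knockdown HT-1080 line run in the same batch and compound series as the NT line, viability after 48 h at 37 °C was determined by CellTiter-Glo luminescence and expressed as % activity.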
DT40 TDP1 CPT: qHTS for Inhibitors of human tyrosyl-DNA phosphodiesterase 1 (TDP1): qHTS in cells in presence of CPT. 420,000 compounds, 12% hits. AID 686979, 2013. Potency, µM (highest dose often 46.2 µM), for the others: at the top dose activity change, negative = growth inhibition, usual class: inhibitors. chicken DT40 Tdp1-/-;hTDP1 cells + 20 nM CPT, ATP luminescence, 48 h; further: potency means the concentration at half of the fitted maximal effect; nearly all actives have a fitted effect of over 55% in size
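Chicken DT40 Tdp1-/- cells complemented with human TDP1, 400 cells/well, exposed to compounds plus 20 nM camptothecin for at least 48 h at 37 C; viability read as ATP content by CellTiter-Glo luminescence.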
HT1080-NT tox: qHTS for induction of synthetic lethality in tumor cells producing 2HG: qHTS for the HT-1080-NT fibrosarcoma cell line. 360,000 compounds, 1.6% hits. HT-1080-NT fibrosarcoma viability, CellTiter-Glo ATP luminescence, 48 h. AID 686970, 2013. Potency, µM (doses to about 46.1 µM), for the others: at the top dose activity, negative = less viability, actives largely listed as cytotoxic;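 further: NT is the 2HG producing partner of a matched IDH1 knockdown line; potency means the concentration at half of the fitted maximal effect; 0% = DMSO-treated cells and -100% = media-only wells without cells; nearly all actives have a fitted effect of over 55% in size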
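HT-1080-NT; 750 cells/well; 5% FBS RPMI; 48 h compound, 37 degrees C; CellTiter-Glo luminescence; curve fitting and curve-class assignment.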
IL1B secr inh: qHTS for Inhibitors of Inflammasome Signaling: IL-1-beta AlphaLISA Primary Screen | THP-1 LPS/ATP IL-1B secretion, AlphaLISA, 16 h; stronger effect = lower value | activity change, % at 57.5 µM | 360,000 compounds, 4.7% hits | AID 743279, 2014; in the data active means activity change below about -50%; inconclusive means mostly about -30% to -49%
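THP-1 cells pretreated 1 hr with compounds (up to 57.5 uM final), then stimulated with LPS (250 ng/mL final) plus ATP (1.25 mM final); secreted IL-1B measured by AlphaLISA after 16 hr, decreased signal indicating inhibition.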
12-LOX inh: Primary qHTS assay for inhibitors of human arachidonate 12S-lipoxygenase (ALOX12): Round 2. Polyunsaturated fatty acid lipoxygenase ALOX12 (Homo sapiens), P18054. purified 12hLO, xylenol orange hydroperoxide absorbance. Potency, µM (series often up to 108 µM), inactives show at the highest dose activity change, negative = inhibition, usual class: inhibitors. 580,000 compounds, 1.1% hits. AID 1671190, 2021; further: potency means the concentration at half of the fitted maximal effect
Target sequence (P18054 whole entry, looked up): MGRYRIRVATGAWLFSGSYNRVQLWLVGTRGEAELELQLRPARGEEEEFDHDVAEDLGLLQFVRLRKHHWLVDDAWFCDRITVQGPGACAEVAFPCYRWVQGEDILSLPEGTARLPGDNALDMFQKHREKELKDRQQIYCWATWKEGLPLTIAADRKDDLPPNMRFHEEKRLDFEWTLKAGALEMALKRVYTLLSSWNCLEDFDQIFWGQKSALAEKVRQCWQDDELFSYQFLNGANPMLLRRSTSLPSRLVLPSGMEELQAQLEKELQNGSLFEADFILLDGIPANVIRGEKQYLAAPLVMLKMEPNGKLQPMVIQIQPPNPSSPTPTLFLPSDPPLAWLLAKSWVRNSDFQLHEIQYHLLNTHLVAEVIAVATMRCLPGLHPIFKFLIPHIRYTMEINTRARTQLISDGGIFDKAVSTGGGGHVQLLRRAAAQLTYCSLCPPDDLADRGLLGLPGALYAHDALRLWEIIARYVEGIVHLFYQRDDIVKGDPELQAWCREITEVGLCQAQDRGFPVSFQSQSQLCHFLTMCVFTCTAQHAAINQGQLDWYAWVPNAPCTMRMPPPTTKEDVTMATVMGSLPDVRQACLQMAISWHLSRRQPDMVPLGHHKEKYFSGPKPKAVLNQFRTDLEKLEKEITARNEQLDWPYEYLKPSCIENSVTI
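Purified human 12hLO (150 nM final) in 25 mM Hepes, 0.01% Triton X-100, pH 7.0 was preincubated 15 min at room temperature with compound. Then 40 uM arachidonic acid was added, 30 min. Hydroperoxide was read by Fe-XO absorbance ratio 573/405 nm.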
* hit, by the source's call; ? = inconclusive; . = no result given; [ ] = remark or other dose. Many of the other results were omitted from the sample, so hits are more common in it than they were. Unless noted, the call rests on the fitted dose curve; in most records, active means well fitted curve in the direction sought with a large enough effect; inconclusive means small, poorly fitted or top-dose-only effect, or another doubt; inactive means no such curve, though single readings can be large; an effect the other way counts as inactive or inconclusive. Unless noted, on the % scale 0 is the no-effect control and ±100 the full control effect.

SMILES	TDP1 cell noCPT	HT1080 IDH1KD tx	DT40 TDP1 CPT	HT1080-NT tox	IL1B secr inh	12-LOX inh
COc1ccc(OC)c(C2CCCN2C(=O)CSc2nnnn2C2CCCCC2)c1 (configuration not stated)	.	.	.	.	.	-3.9%
C=Cn1cc[n+](CC(=O)c2cc(C(C)(C)C)c(O)c(C(C)(C)C)c2)c1	16.4µM*	-13.7%	14.6µM*	-27.4%	-13.5	14.9%
CC(=O)NC(Nc1ccccc1F)C(=O)c1ccccc1 (configuration not stated)	.	.	.	.	.	-4.1%
CN1CCN(C(=O)c2ccc(S(=O)(=O)N(C)c3ccccc3)cc2)CC1	-0.5%	11.3%	-15.2%	13.3%	-6.5	13.8%
O=C(c1cc(C(F)(F)F)cc(C(F)(F)F)c1)N1CCC2(CC1)CCN(c1ccncc1)CC2	18.4µM*	.	25.9µM*	.	.	-2.3%[57.4 µM]
CC[C@]12c3[nH]c4cc(CCC(=O)N(C)C)ccc4c3CCN1C(=O)[C@@H](CC(=O)NCc1cccc(C(F)(F)F)c1)C[C@@H]2C(=O)N1CCN(C(=O)c2ccco2)CC1	?	3.2%	20.6µM*	6.9%	-28.0	-10.7%
O=C(CCSc1ccccc1)Nc1nc2c(s1)CCCC2	10.3µM*	?	?	-11.1%	-3.8	-23.9%
CC(C)(C)c1ccc(C(=O)Nc2nc3c(s2)C[C@@H]2[C@](C)(CO)[C@H](O)CC[C@@]2(C)[C@@H]3CC(=O)N2CCOCC2)cc1	.	.	.	.	.	6.2%
Cc1ccc2c(=O)cc(C(=O)Nc3sc4c(c3C(N)=O)CCCC4)oc2c1	-5.2%	.	-21.1%	.	.	-7.3%
Cc1c(C(=O)N2CCOCC2)sc2nc(-c3ccccc3)cn12	-16.9%	5.2%	0.7%	8.5%	0.0	0.0%
COc1cccc(-c2cc(NC=O)c3ncc(-c4ccc(C(C)=O)cc4)n3c2)c1	2.31µM*	10.3µM*	3.66µM*	18.4µM*	0.1	-9.7%
CCC(CC)C(=O)NC1CCN(C(=O)N2CC3CC(C2)[C@H]2CCCC(=O)N2C3)CC1 (some centres not stated)	.	.	.	.	.	50.5%
CCn1nc(-c2ccc(C)c(S(=O)(=O)N3CCCCC3)c2)c2c(c1=O)CCCC2	.	.	.	.	.	20.9%
COc1ccc(NC(=O)c2oc3ccccc3c2NC(=O)C2CCCCC2)c(OC)c1	-12.5%	.	10.0%	.	.	-19.8%
CCOC(=O)c1cc(S(=O)(=O)N(C)CC(=O)N2CCN(c3ccc(Cl)cc3)CC2)cn1C	.	.	.	.	.	-9.4%
CCCCC(=O)NC(c1ccccc1Cl)c1ccc2cccnc2c1O (configuration not stated)	6.51µM*	?	8.2µM*	?	121.4	3.9%
COc1ccc(CNCCC(c2ccc(C)cc2)c2ccco2)cc1 (configuration not stated)	7.31µM*	.	11.6µM*	.	.	?
COc1ccccc1C(=O)N1CCN(C(=O)c2nnn3c2COC(c2ccc(Cl)cc2)C3)CC1 (configuration not stated)	.	.	.	.	.	8.1%
Nc1ccn([C@@H]2O[C@H](C(=O)N[C@H](Cc3ccccc3)C(=O)N3CCSC3)[C@@H](O)[C@H]2O)c(=O)n1	.	.	.	.	.	-1.6%
CCOc1ccccc1C1CC(=O)Nc2cc(C)c(C)cc21 (configuration not stated)	4.11µM*	14.6µM*	2.59µM*	?	57.5	-10.2%
OC[C@@H]1[C@@H](c2ccccc2)C(c2ccccc2)=NN1c1ccccc1	16.4µM*	-0.9%	?	4.4%	6.6	?
O=C(OCc1cccc(COC(=O)c2ccc(OCC3CCCO3)cc2)c1)c1ccc(OCC2CCCO2)cc1 (configuration not stated)	.	.	.	.	.	7.0%
O=C(NC1CC1)c1ccc2nnc(-c3cccc(OC(F)(F)F)c3)n2c1	.	.	.	.	.	7.5%[6.33 µM]
Cc1[nH]c2ccccc2c1C(O)CN1CCN(c2cccc(C(F)(F)F)c2)CC1 (configuration not stated)	18.4µM*	?	23.1µM*	?	-103.2*	?
CC1=C(C(=O)N(C(C)C)C(C)C)CC(CC(=O)NCCCN(C)C)C(=O)N1Cc1ccccc1 (configuration not stated)	0.1%	11.6%	-1.2%	16.9%	0.0	-3.5%
SMILES	TDP1 cell noCPT	HT1080 IDH1KD tx	DT40 TDP1 CPT	HT1080-NT tox	IL1B secr inh	12-LOX inh
Cc1ccc(-c2[nH]c3[nH]c(=O)[nH]c(=O)c3c2-c2c(-n3cccc3)[nH]c(=O)[nH]c2=O)cc1	.	.	.	.	.	-38.8%
CC(=O)c1cccc(NC(=O)c2cccc3c(-c4cccnc4)coc23)c1	9.2µM*	-21.5%	11.6µM*	-21.0%	0.0	0.0%
CCCCNC(=O)CC(c1cccc(OC)c1)c1c[nH]c2ccccc12 (configuration not stated)	.	.	.	.	.	-0.8%
Cc1ccc(NNC(=O)c2cc(C)on2)c(C)c1	-20.9%	8.2µM*	7.7%	?	2.8	?
COc1ccc(C2(C(=O)N3CCCN(C)c4ccccc43)CC2)cc1	.	.	.	.	.	25.9%
CC1(C(=O)NCc2ccco2)Cc2c(-c3ccc(C(N)=O)cc3)ccnc2O1 (configuration not stated)	3.66µM*	2.91µM*	4.11µM*	3.26µM*	52.0	1.4%
O=C(c1cccc(C(F)(F)F)c1)N1CC2CC(C1)[C@H]1CCCC(=O)N1C2 (some centres not stated)	.	.	.	.	.	48.9%
Cc1ccc(OCCCCNC2CCCCC2)c(C)c1	11.6µM*	?	20.6µM*	?	-62.7*	?
C=CC[C@@H](CC(=O)N(CCO)Cc1ccccc1)C(=O)NCCOC(=O)[C@H](CC=C)CC(=O)OC(C)(C)C	?	-2.4%	?	9.9%	-5.9	0.0%
COc1ccc(OC)c(NC(=O)C2(C)CCN2Cc2ccccc2Cl)c1 (configuration not stated)	?	-34.5%	?	-17.4%	-4.8	29.2%
O=C(NCc1ccncc1)Nc1cccc(Cl)c1	-20.9%	-6.7%	-6.8%	-14.7%	42.0	0.0%
CO[C@H]1C(=O)N(C(C)C)[C@H]1C1CCN(C(=O)c2nn(C)c3ccccc23)CC1	.	.	.	.	.	22.5%
N#C/C(=C\c1cccc([N+](=O)[O-])c1)C(=O)NCc1cccnc1	20.6µM*	7.0%	20.6µM*	5.8%	13.2	?
Cc1ccc(Sc2c(C)nn(C(=O)COc3ccccc3)c2C)cc1	-27.4%	.	-28.0%	.	.	-79.9%
Cc1ccc(S(=O)(=O)NC(CCc2ccccc2)CC(=O)C(C)(C)C)cc1 (configuration not stated)	16.4µM*	-12.7%	23.1µM*	-16.2%	4.1	.
CCOc1cc(OCC)cc(C(=O)N2CCC[C@H]2C(=O)N2CCC[C@H]2C(=O)N(C)Cc2ccccc2)c1	0.164µM*	17.1%	5.6%	21.0%	17.3	?

Bioassay records as filed in PubChem.
